From PubChem BioAssay
V-ATPase pH = regulators of yeast V-ATPase proton pumping, primary screen, pHLuorin cytosolic pH fluorescence; 0.37% of 350,000 active; S. cerevisiae; AID 504577, 2011; response, % at 10 µM; in the data active = response mostly above about 7.3%, no sharp cut-off; inactive = mostly below about 5.4%; also: actives read high
Efflux pump mplx = inhibitors of Candida efflux pumps in yeast, primary screen, S. cerevisiae, Nile Red, multiplex; S. cerevisiae Candida pump triplex; inhibition, % at 10 µM; 0.44% of 330,000 active; AID 485275, 2010;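 active = plate passing quality check with inhibition over a set limit, or well fluorescence over plate mean plus 4 SD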;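 also: Nile Red retained in pooled yeast measured as flow cytometry median fluorescence; 0% = buffer negative control and 100% = Enniatin B positive control; higher means more Nile Red kept so more efflux inhibition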
AI-2 QS modul = Vibrio harveyi AI-2 quorum sensing modulators, primary screen, JMH597 strain, luminescence/OD600 ratio. 0.4% of 300,000 active. activity change, % at 7.5 µM. Vibrio harveyi JMH597 AI-2 luminescence/OD600 ratio, 9 h; stronger effect = lower value; strain lacks LuxN and CqsS sensors; 0 = neutral-control median; in the data active = activity change below about -75%, passing the limit was not always enough; inconclusive = no clear call, values can overlap the other calls;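 also: luminescence divided by OD600 gain over 9 h not by final OD600 alone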
SUMO Mot1 rescue = yeast Mot1-301 growth rescue at high temperature, primary screen, SUMOylation pathway inhibitor project, S. cerevisiae, ATP luminescence, 38.5C. S. cerevisiae Mot1-301 growth rescue; percent above DMSO median, 100 means doubled. growth rescue, % at 18.8 µM. 1% of 320,000 active. AID 2716, 2010;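 active = every valid replicate shows activation above 250% relative to neutral control wells; inactive = the rest, any valid replicate at or below 250%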;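 also: OY570 slx delta 5 strain wells were the positive control but not used for scaling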
ATG4B inh = ATG4B protease inhibitors, primary screen, biochemical, fluorescence, uHTS | ATG4B cleavage of LC3-PLA2, NBD-HPC fluorescence, 1 h | Cysteine protease ATG4B (Homo sapiens), Q9Y4P1 | AID 504462, 2011 | inhibition, % at 8.33 µM | 0.51% of 340,000 active; in the data active = inhibition above about 40%
Target sequence (Q9Y4P1 whole entry, looked up): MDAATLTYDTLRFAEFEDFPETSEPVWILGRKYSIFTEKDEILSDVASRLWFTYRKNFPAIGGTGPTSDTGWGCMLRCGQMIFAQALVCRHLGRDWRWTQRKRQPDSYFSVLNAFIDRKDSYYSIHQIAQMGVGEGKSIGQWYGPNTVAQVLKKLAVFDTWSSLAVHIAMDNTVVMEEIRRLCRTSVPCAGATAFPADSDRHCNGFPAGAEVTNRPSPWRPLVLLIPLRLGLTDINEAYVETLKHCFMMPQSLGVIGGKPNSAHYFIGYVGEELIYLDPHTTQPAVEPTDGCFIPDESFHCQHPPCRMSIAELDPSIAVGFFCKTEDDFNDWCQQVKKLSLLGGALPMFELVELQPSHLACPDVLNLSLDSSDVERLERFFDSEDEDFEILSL
JMH597 growth rt = Vibrio harveyi growth inhibition, confirmation, counter-screen for AI-2 quorum sensing project, JMH597 strain, OD600 absorbance | shares compounds with AI-2 QS modul | 9 h; lacks LuxN and CqsS sensors | growth inhibition, % at 7.5 µM | 1% of 750 active;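 active = every replicate shows growth inhibition above 50%; inconclusive = at least half, but not all, replicates pass that cutoff; inactive = fewer than half of replicates pass it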
BB721 lum counter = luminescence inhibition in constitutive-on V. harveyi, confirmation, counter-screen for LuxS inhibitor project, strain BB721, luminescence readout. shares compounds with AI-2 QS modul. Vibrio harveyi BB721 luminescence, 9 h. inhibition, % at 7.5 µM. 95% of 750 active;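 active = inhibition above about 80% in every replicate, not just on average, limit read from the data; inconclusive = at least half of replicates past the limit, but not all; inactive = fewer than half of replicates past the limit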
BB721 growth = growth inhibition of V. harveyi BB721, confirmation, cytotoxicity control for AI-2 quorum sensing inhibitors, strain BB721, absorbance OD600. shares compounds with AI-2 QS modul. Vibrio harveyi BB721 growth, 9 h. growth inhibition, % at 7.5 µM. 3% of 750 active. AID 2728, 2010;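 active = every replicate shows growth inhibition above 50%; inconclusive = at least half but not all replicates above 50% inhibition; inactive = under half of replicates above 50% inhibition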
JMH597 AI-2 mod = Vibrio harveyi AI-2 signaling luminescence modulation – JMH597 strain, confirmation | AID 2736, 2010 | inhibition, % at 7.5 µM | 97% of 750 active | shares compounds with AI-2 QS modul | Vibrio harveyi JMH597 AI-2 quorum sensing luminescence, 9 h; luxN and CqsS knockout, AI-2 only;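 active = every replicate shows more than 75% inhibition of signal versus neutral control wells; inconclusive = half to three quarters of replicates exceed 75% inhibition; inactive = fewer than half of replicates exceed 75% inhibition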
Starred values were filed as active, the others as inactive. Hits are enriched below; roughly 2.5% of the tested compounds scored in any of these assays.

How did O=C(CNC(=O)c1ccccc1)N/N=C/c1ccccc1Cl do in these assays?
V-ATPase pH: 3.6; Efflux pump mplx: 0.3; AI-2 QS modul: -89.6*; ATG4B inh: -1.6; JMH597 growth rt: 21.3; BB721 lum counter: 95.9*; BB721 growth: 14.6; JMH597 AI-2 mod: 96.6*

What do the screens show for `Cc1cc(NC(=O)COC(=O)c2oc3c(ccc4ccccc43)c2C)no1`?
V-ATPase pH: -2.6; Efflux pump mplx: -0.5; AI-2 QS modul: 23.4; SUMO Mot1 rescue: 7.3; ATG4B inh: 11.1

Results for CCCc1nnc(NC(=O)Cn2cnc3ccccc3c2=O)s1 ?
V-ATPase pH: -4.2; Efflux pump mplx: 0.0; AI-2 QS modul: -85.7*; SUMO Mot1 rescue: -15.5; ATG4B inh: -3.2; JMH597 growth rt: 14.5; BB721 lum counter: 95.5*; BB721 growth: 14.6; JMH597 AI-2 mod: 96.5*

What do the screens show for `O=C(/C=C/c1ccc(Br)o1)NCc1ccccc1`?
V-ATPase pH: -1.6; Efflux pump mplx: 0.3; AI-2 QS modul: -90.4*; SUMO Mot1 rescue: -12.8; ATG4B inh: 4.9; JMH597 growth rt: 12.8; BB721 lum counter: 96.7*; BB721 growth: 19.1; JMH597 AI-2 mod: 97.2*

What do the screens show for `CC1CCN(C(=O)c2cc(-c3ccc4c(c3)OCO4)on2)CC1`?
V-ATPase pH: -2.4; Efflux pump mplx: -0.1; AI-2 QS modul: -90.0*; SUMO Mot1 rescue: -7.3; ATG4B inh: 1.6; JMH597 growth rt: -12.7; BB721 lum counter: 96.4*; BB721 growth: -20.4; JMH597 AI-2 mod: 97.2*

Results for Cc1ccccc1OCCNC(=O)/C=C/c1ccccc1 ?
V-ATPase pH: -1.7; Efflux pump mplx: -0.2; AI-2 QS modul: -82.2*; SUMO Mot1 rescue: 7.8; ATG4B inh: -8.8; JMH597 growth rt: -27.7; BB721 lum counter: 93.7*; BB721 growth: -11.6; JMH597 AI-2 mod: 95.7*

How did Clc1cc2cccnc2c2ncccc12 do in these assays?
V-ATPase pH: -1.9; Efflux pump mplx: 0.1; SUMO Mot1 rescue: 15.2; ATG4B inh: -9.6

How did CCN(CC)C(=O)c1[nH]cnc1C(=O)N[C@@H](Cc1ccccc1)C(=O)OC(C)(C)C do in these assays?
V-ATPase pH: 3.3; Efflux pump mplx: 0.0; AI-2 QS modul: 6.3; SUMO Mot1 rescue: -17.1; ATG4B inh: 2.4

How did COc1ccc(Nc2nc(N)nc(CSC(=S)N3CCCCC3C)n2)cc1 (stereo not given) do in these assays?
V-ATPase pH: 4.1; Efflux pump mplx: -0.2; SUMO Mot1 rescue: 5.7; ATG4B inh: -8.9

What do the screens show for `CN(C)S(=O)(=O)c1ccc(NC(=O)C2COc3ccccc3O2)cc1` (stereo not given)?
V-ATPase pH: -0.4; Efflux pump mplx: 0.4; AI-2 QS modul: -89.1*; SUMO Mot1 rescue: -8.0; ATG4B inh: -2.7; JMH597 growth rt: 11.7; BB721 lum counter: 96.3*; BB721 growth: -2.9; JMH597 AI-2 mod: 98.2*

How did CCCCc1ccc(NC(=S)N2CCN(c3ccccn3)CC2)cc1 do in these assays?
V-ATPase pH: -3.7; Efflux pump mplx: -0.1; AI-2 QS modul: -2.2; SUMO Mot1 rescue: -7.2; ATG4B inh: 3.3

What do the screens show for `COc1ccc(C(O)(CCC(C)C)C(CN2CCOCC2)c2ccc(Cl)cc2)cc1` (stereo not given)?
V-ATPase pH: 4.7; Efflux pump mplx: 0.0; AI-2 QS modul: 12.0; SUMO Mot1 rescue: 296.0; ATG4B inh: -7.0

How did Cc1cc(C)cc(NC(=O)Cn2nnc3ccccc3c2=O)c1 do in these assays?
V-ATPase pH: 4.6; Efflux pump mplx: -0.3; AI-2 QS modul: -82.9*; ATG4B inh: 0.2; JMH597 growth rt: -22.8; BB721 lum counter: 96.0*; BB721 growth: -10.7; JMH597 AI-2 mod: 97.4*

How did Cc1ccccc1OCCC(=O)Nc1ccc(F)c(Cl)c1 do in these assays?
V-ATPase pH: -2.3; Efflux pump mplx: 0.2; AI-2 QS modul: -92.7*; SUMO Mot1 rescue: -7.8; ATG4B inh: 2.3; JMH597 growth rt: 22.0; BB721 lum counter: 96.6*; BB721 growth: 30.9; JMH597 AI-2 mod: 97.6*

How did CN(C(=O)c1cccc(NC(=O)C2CCN(C(=O)OC(C)(C)C)CC2)c1)C1CCCCC1 do in these assays?
V-ATPase pH: 3.9; Efflux pump mplx: -0.1; SUMO Mot1 rescue: -15.8; ATG4B inh: 3.4

What do the screens show for `Cc1ccc(NC(=O)CC(NCC2CCCO2)C(=O)O)cc1C` (stereo not given)?
V-ATPase pH: 4.2; Efflux pump mplx: 0.3; AI-2 QS modul: 12.6; SUMO Mot1 rescue: -17.1; ATG4B inh: 2.8

What do the screens show for `CCCn1cc(CN2CCC(n3nccc3NC(=O)CCOc3ccccc3)CC2)c(C)n1`?
V-ATPase pH: -0.2; Efflux pump mplx: -0.1; AI-2 QS modul: 2.3; SUMO Mot1 rescue: -4.7; ATG4B inh: 2.2

How did N#Cc1cnn2c(-c3ccc(Cl)cc3Cl)ccnc12 do in these assays?
V-ATPase pH: -1.2; Efflux pump mplx: 0.0; AI-2 QS modul: 1.2; SUMO Mot1 rescue: -0.3; ATG4B inh: 11.9

Results for O=C(OCCOc1cccc(Cl)c1)c1cc(S(=O)(=O)N2CCOCC2)ccc1F ?
V-ATPase pH: -2.9; Efflux pump mplx: 0.0; AI-2 QS modul: 1.0; SUMO Mot1 rescue: -27.0; ATG4B inh: -3.1

How did Cc1ccc(CSc2nnc(-c3cccnc3)o2)cc1 do in these assays?
V-ATPase pH: -3.1; Efflux pump mplx: 0.1; AI-2 QS modul: -96.2*; SUMO Mot1 rescue: 288.2; ATG4B inh: -3.9; JMH597 growth rt: 25.9; BB721 lum counter: 99.1*; BB721 growth: 9.0; JMH597 AI-2 mod: 99.4*

Results for Cc1ccccc1-c1cccc([C@@H]2C[C@H]3[C@H](CON3C)CN2C(=O)C(C)(C)C)c1 ?
V-ATPase pH: 5.5; ATG4B inh: 6.3

How did Cc1cc(NC(=O)Cn2nc3c(cc2=O)CCCC3)ccc1Br do in these assays?
V-ATPase pH: -0.5; Efflux pump mplx: 0.0; AI-2 QS modul: -97.3*; SUMO Mot1 rescue: 116.4; ATG4B inh: -11.3; JMH597 growth rt: 10.2; BB721 lum counter: 99.6*; BB721 growth: -4.3; JMH597 AI-2 mod: 99.8*
